± gives the standard deviation of the averaged measurements. In all, about 33,000 sequences were measured (“E-score (rank enrichment, -0.5 to 0.5)”: median about -0.0028, highest 2% from about 0.23 on). The list comes from a sample in which the highest values are over-represented; it also holds similar and randomly drawn sequences.
System: 2Sb-muMax20 (muMax20 with two 1,3-bis(methyl)benzene Cys staples, A13C/A17C and Q88C/A92C, C-terminal Lys)
Test: PBM 8-mer E-score (E-score (rank enrichment, -0.5 to 0.5)); higher = stronger preferential binding
Protocol: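 Protein binding microarray (universal PBM chip covering all 10-mers in fixed probe flanks) with chemically synthesized human Max(13-93) bHLH-LZ analogs (not full-length Max) bearing noncanonical residues (hArg, Tha, Aib, Nle at 65) and aromatic Cys staples. Read-out per 8-mer (and its reverse complement): E-score (rank-based enrichment, -0.5 to 0.5) and Z-score of median probe intensity.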

Sequence | PBM 8-mer E-score
AGATTGCA | -0.04038 ± 0.00028
TCCGTCGA | -0.0858 ± 0.034
ACTTTATA | 0.232 ± 0.077
CCTATCGA | 0.15 ± 0.023
ATGAACGG | -0.111 ± 0.0086
TTATTAAA | 0.0933 ± 0.013
CCCCACCG | 0.11 ± 0.1
GTATTTTA | 0.0366 ± 0.0083
AGACAATA | 0.242 ± 0.082
GGCTTCAC | -0.204 ± 0.1
ATAAGGTA | 0.132 ± 0.044
ACCTATAA | 0.00571 ± 0.046
GCACGTAC | 0.0889 ± 0.026
CCCCGGCG | -0.233 ± 0.056
CTGGTACA | 0.0235 ± 0.024
GAAACAAC | 0.0094 ± 0.1
CGCTGTAA | -0.00707 ± 0.013
GCCCTTGA | -0.0328 ± 0.041
ATTGTCGA | 0.0736 ± 0.034
CCCGCCCG | 0.116 ± 0.12
GCATTATA | 0.14 ± 0.041
ACCGTCAG | -0.115 ± 0.051

Sequence | PBM 8-mer E-score
GGGGATCA | 0.0797 ± 0.027
AGTATATC | 0.106 ± 0.013
CACATGAA | 0.125 ± 0.0092
ACGCAGCA | -0.0676 ± 0.011
AAACATAA | 0.28 ± 0.013
ATCGCTCA | 0.0207 ± 0.008
AGTCTCTG | -0.178 ± 0.037
CCATCGAG | -0.0349 ± 0.043
CCTCCCAA | 0.0447 ± 0.088
AATTACCC | 0.286 ± 0.012
AACATGTT | 0.122 ± 0.0036
GCCACAAA | 0.0853 ± 0.099
AGCGTGCC | -0.0325 ± 0.041
GGTGTCCA | 0.00348 ± 0.039
TGAAGTAA | 0.1 ± 0.05
ACTTAAGT | 0.246 ± 0.033
TACCTATA | 0.116 ± 0.032
AATGGACA | 0.0255 ± 0.059
ATCGTAAA | 0.0946 ± 0.014
CATGTTGC | 0.0698 ± 0.024
TATAGCGA | 0.0513 ± 0.037
TACAGAAA | 0.256 ± 0.021

Sequence | PBM 8-mer E-score
GGGCTTAA | 0.0764 ± 0.033
ACCCAAAA | -0.0026 ± 0.17
ACCCAAAT | 0.277 ± 0.028
GAGTGCCA | -0.0641 ± 0.028
GAATAGCA | 0.146 ± 0.046
AAATTATA | 0.253 ± 0.069
ATTGTATG | 0.172 ± 0.066
ATTAATTG | 0.175 ± 0.039
AACCCCAT | 0.156 ± 0.03
CAAATTTC | 0.208 ± 0.085
ATGCATAA | 0.213 ± 0.023
TATAACCA | 0.125 ± 0.024
AATTGCTA | 0.268 ± 0.048
ACCCCAGG | -0.107 ± 0.067
ATCAAGAA | 0.121 ± 0.044
CATAATAG | 0.258 ± 0.0042
TCCCTGCA | 0.0481 ± 0.0088
AAGTGGGA | 0.281 ± 0.018
ATAAACAT | 0.246 ± 0.014
CTTCTTGC | -0.076 ± 0.029
ACCCCTTC | 0.328 ± 0.018
AATCACGC | 0.125 ± 0.047

Sequence | PBM 8-mer E-score
CCCAATTA | 0.221 ± 0.021
AGGGGTGA | 0.16 ± 0.05
GATACGTA | 0.081 ± 0.0043
GATACGCA | 0.115 ± 0.031
AGGTGGGA | 0.13 ± 0.12
ATGCGTAG | 0.151 ± 0.017
ACCCCACT | 0.293 ± 0.044
GGCGGGGA | 0.403 ± 0.025
ATTAGGTC | 0.0763 ± 0.069
CAACATGA | 0.232 ± 0.044
CACGTGGG | 0.438 ± 0.0088
AAAGGGCT | 0.0103 ± 0.021
ACGCTTAC | -0.00865 ± 0.0059
ATCGGGTG | -0.0686 ± 0.0025
GAAACATA | 0.268 ± 0.048
ATGTGATA | 0.137 ± 0.099
CCACTCAA | 0.199 ± 0.032
CACGTGCA | 0.417 ± 0.026
ACAATCGG | -0.076 ± 0.075
CCATTCCG | -0.0949 ± 0.02
ATAAAAAT | 0.136 ± 0.028

Source: the supplement of paper PMC12636033
